The values below come from PubChem BioAssay (NCI).

Some test systems named below: NCI-H23 lung; NCI-H226 lung; NCI-H322M lung; HOP-62 NSCLC; NCI-H460 lung; HOP-92 NSCLC; NCI-H522 lung; A549/ATCC NSCLC; 786-0 renal; COLO 205 colon; DU-145 prostate; K-562 leukemia; MALME-3M melanoma; MDA-MB-231 breast; RXF 393 renal; SF-268 CNS; SF-295 CNS; SF-539 CNS; UACC-257 melanoma; M14 melanoma.
Common to all, as to experiment: NCI-60 one-dose screen, 48 h (100 = growth as untreated, 0 = no growth, -100 = all killed)
Settings in all cases: 10 µM unless noted

About 83,000 compounds went through this panel and 20% of them were active in at least one assay; those are over-represented in the sample as a whole.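 Each cell line was grown in a 96-well plate and treated with one concentration of compound for 48 hours. Values below 10 were considered active.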 Unmarked numbers belong to inactive results. Active and inactive are the calls of the source.

As to `COc1cc2c(c(OC)c1OC)CCC(c1cccc(C(=O)Nc3ccc(Br)cc3)c1)O2` (centres undefined), the growth is 75.8% in the test with NCI-H23 lung; 62.7% with NCI-H226 lung; 50% with NCI-H322M lung; 82% with HOP-62 NSCLC; 84% in the test on NCI-H460 lung; 17% with HOP-92 NSCLC. Also, the growth in the test with NCI-H522 lung is 48.8%; in the test with A549/ATCC NSCLC it was 64.2%; in the test on 786-0 renal, 84.1%; in the test with COLO 205 colon, 76.5%; with DU-145 prostate it was 71%; in the test on K-562 leukemia it was 40.4%. For the same molecule, the growth in the test on MALME-3M melanoma is 72.3%; in the test with MDA-MB-231 breast, 17%; with RXF 393 renal it was 75%; with SF-268 CNS it was 76.6%; in the test on SF-295 CNS, 56.5%; in the test with SF-539 CNS, 76.6%. Moreover, the growth in the test on UACC-257 melanoma is 75.6%; in the test on M14 melanoma, 70.5%.

For `Cc1cccc(-c2nc(C(C)C)sc2-c2ccnc(NCCCNS(=O)(=O)c3ccc(Cl)cc3)c2)c1`, the growth in the test with NCI-H23 lung is 84.9%; in the test with NCI-H226 lung it was 81.4%; in the test with NCI-H322M lung it was 95.1%; in the test with HOP-62 NSCLC it was 91.6%; in the test on NCI-H460 lung it was 70.1%; with HOP-92 NSCLC, 83.1%. The growth in the test with NCI-H522 lung was 55.4%; in the test with A549/ATCC NSCLC it was 74.8%; in the test with 786-0 renal, 76.3%; in the test with COLO 205 colon it was 60.8%; in the test on DU-145 prostate, 78.2%; in the test with K-562 leukemia, 30.5%. For the same molecule, the growth with MALME-3M melanoma was 99.9%; in the test with MDA-MB-231 breast, 76.5%; in the test on RXF 393 renal, 103%; in the test on SF-268 CNS, 67.4%; in the test on SF-295 CNS, 80.7%; with SF-539 CNS, 84.2%. Further, the growth with UACC-257 melanoma was 113%.

On to `CNCC[C@H](Oc1cccc2ccccc12)c1cccs1`, for which the growth is 80.6% with NCI-H23 lung; 96.7% in the test with NCI-H226 lung; 98.2% in the test on NCI-H322M lung; 128% in the test on HOP-62 NSCLC; 104% in the test with NCI-H460 lung; 52.5% in the test with HOP-92 NSCLC. The growth in the test with NCI-H522 lung is 81.4%; in the test with A549/ATCC NSCLC, 96.4%; with 786-0 renal, 82.9%; in the test with COLO 205 colon, 102%; in the test on DU-145 prostate, 115%; in the test on K-562 leukemia it was 54.7%. Further, the growth with MALME-3M melanoma was 113%; in the test with MDA-MB-231 breast it was 7.37% (active); in the test with RXF 393 renal, 72.3%; in the test on SF-268 CNS, 88.2%; with SF-295 CNS it was 94.1%; with SF-539 CNS, 97.5%. In addition, the growth in the test with UACC-257 melanoma was 90.1%.

As to `COc1ccc2c(c1)CC[C@@H]1[C@@H]2CC[C@]2(C)c3c(cc(C#N)c4c3sc3ccccc34)C[C@@H]12`, the growth in the test with NCI-H23 lung is 99.4%; in the test with NCI-H226 lung, 99.2%; in the test on NCI-H322M lung, 108%; in the test on HOP-62 NSCLC, 99.5%; with NCI-H460 lung, 115%; in the test with HOP-92 NSCLC, 62.4%. In addition, the growth with NCI-H522 lung was 96.5%; with A549/ATCC NSCLC it was 106%; in the test with 786-0 renal, 111%; in the test with COLO 205 colon it was 110%; with DU-145 prostate it was 121%; with K-562 leukemia, 88.5%. Further, the growth was 108% with MALME-3M melanoma; 107% with MDA-MB-231 breast; 106% in the test on RXF 393 renal; 100% with SF-268 CNS; 103% in the test on SF-295 CNS; 105% in the test on SF-539 CNS. Further, the growth in the test on UACC-257 melanoma is 99.9%.

Consider `COc1ccc(C=Nc2c(C(=O)Nc3cccc(Cl)c3C)sc3nc(C)c(C(=O)/C=C/c4ccc(OC)cc4)cc23)cc1`, for which the growth is 31.2% with NCI-H23 lung; 53.8% with NCI-H226 lung; 43.1% with NCI-H322M lung; 46.5% in the test with HOP-62 NSCLC; 8.92% (active) in the test on NCI-H460 lung; 79.2% with HOP-92 NSCLC. Besides, the growth in the test on NCI-H522 lung was 0.467% (active); with A549/ATCC NSCLC it was 30.8%; in the test on 786-0 renal, 21.5%; in the test with COLO 205 colon, 11.2%; in the test with DU-145 prostate, 14.7%; with K-562 leukemia it was 17.1%. Besides, the growth in the test with MALME-3M melanoma is 44.4%; in the test on MDA-MB-231 breast, 2.5% (active); with RXF 393 renal, -44.4% (active); in the test with SF-268 CNS, 29.9%; in the test with SF-295 CNS, 18.5%; in the test on SF-539 CNS, -30.6% (active). Also, in the test with UACC-257 melanoma, the growth is 55.6%.

`Cc1ccc(OCCOCCOCCOc2ccc(C)n(O)c2=S)c(=S)n1O`: the growth in the test with NCI-H23 lung is 44.9%; in the test on NCI-H226 lung, 29%; with NCI-H322M lung, 40.6%; in the test with HOP-62 NSCLC, 30.3%; in the test with NCI-H460 lung, 17.3%; in the test with HOP-92 NSCLC, 81.1%. The growth with NCI-H522 lung is 22.5%; in the test on A549/ATCC NSCLC, 29.9%; in the test with 786-0 renal, 40.9%; with COLO 205 colon, 7.96% (active); in the test with DU-145 prostate, 50.5%; in the test on K-562 leukemia, 18.9%. In addition, the growth with MALME-3M melanoma was 47%; in the test with MDA-MB-231 breast, 28.3%; in the test on RXF 393 renal, 66%; in the test on SF-268 CNS it was 29%; in the test on SF-295 CNS, 29.1%; with SF-539 CNS, 45.8%. In addition, the growth with UACC-257 melanoma is 68.4%.

On to `COc1cc(-c2nccc3[nH]c(-c4cccc5[nH]ccc45)nc23)cc(OC)c1OC`, for which the growth was 26.8% in the test on NCI-H23 lung; 34% in the test on NCI-H226 lung; 64% in the test with NCI-H322M lung; 12.2% in the test on HOP-62 NSCLC; 7.17% (active) in the test with NCI-H460 lung; -2.13% (active) in the test on HOP-92 NSCLC. Also, the growth was -15.7% (active) in the test on NCI-H522 lung; 17.3% in the test on A549/ATCC NSCLC; 7.27% (active) in the test with 786-0 renal; -62.9% (active) in the test on COLO 205 colon; 22.7% in the test with DU-145 prostate; 8.35% (active) with K-562 leukemia. For the same molecule, the growth in the test on MALME-3M melanoma is 56%; with MDA-MB-231 breast it was 19.7%; in the test on RXF 393 renal, 50.8%; in the test on SF-268 CNS, 34.2%; in the test with SF-295 CNS it was 21%; in the test with SF-539 CNS, 3.35% (active). Further, in the test with UACC-257 melanoma, the growth is 58.7%.

As to `O=C(NCCN1CCOCC1)OCc1ccc2c(Cl)cc(Cl)c(O)c2n1`, the growth in the test with NCI-H23 lung was 72.8%; in the test with NCI-H226 lung it was 94.6%; in the test on NCI-H322M lung, 66.9%; with HOP-62 NSCLC, 47.8%; in the test with NCI-H460 lung it was 63.7%; in the test with HOP-92 NSCLC it was 77.3%. Also, the growth was 81% in the test on NCI-H522 lung; 56.8% with A549/ATCC NSCLC; 81.9% with 786-0 renal; 109% with COLO 205 colon; 57.7% in the test on DU-145 prostate; 31.7% with K-562 leukemia. Moreover, the growth with MALME-3M melanoma is 73.4%; in the test with MDA-MB-231 breast it was 93.8%; in the test on RXF 393 renal it was 77.3%; with SF-268 CNS, 57.3%; in the test with SF-295 CNS, 49.2%; with SF-539 CNS, 77.9%. Also, the growth is 89.1% with UACC-257 melanoma and 54.6% with M14 melanoma.
